Laboratory results: PubChem BioAssay AID1159580 (chemical genetic matrix, 2015)
Several values for one entry are separate records, joined by “and”; a condition that tells them apart may be missing. Identical values can stand only once. Hit rate of the full screen: of about 5,500 compounds, about 2,000 (36%) were called active. Roughly 18% stayed inconclusive and do not appear here. Cut-off read from the data, not from the text of the source: active = normalized growth mostly below about 0.91 (no sharp cut-off); inconclusive = no clear call, values can overlap the other calls; inactive = mostly above about 0.92. The list shows a part of the results.

Experiment: chemical genetic growth profiling, strain panel (AID 1159580);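 note: tested at 20 µM; growth read once vehicle control cultures reached saturation at 30 °C; 1 = growth at the plate median or of vehicle wells; lower values mean less growth of the strain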
Conditions: S. cerevisiae deletion strains, growth OD

Measured: normalized growth

COc1cc(O)c2c(=O)cc(C)oc2c1CC=C(C)C
active: locus YAL013W, strain DEP1, stronger effect = lower value 0.864 | locus YCL029C, strain bik1, stronger effect = lower value 0.872 | locus YDL035C, strain GPR1, stronger effect = lower value 0.805 | locus YDL074C, strain BRE1, stronger effect = lower value 0.748 | locus YDL192W, strain arf1, stronger effect = lower value 0.814 | locus YDR101C, strain arx1, stronger effect = lower value 0.89 | locus YDR137W, strain rgp1, stronger effect = lower value 0.817 | locus YDR162C, strain NBP2, stronger effect = lower value 0.696 | locus YDR195W, strain ref2 1.17 [resistant] | locus YDR318W, strain mcm21, stronger effect = lower value 0.806 | locus YDR392W, strain spt3, stronger effect = lower value 0.496 | locus YDR502C, strain sam2, stronger effect = lower value 0.909 | locus YER167W, strain BCK2, stronger effect = lower value 0.893 | locus YGL086W, strain mad1, stronger effect = lower value 0.876 | locus YHR013C, strain ard1, stronger effect = lower value 1.21 [resistant] | locus YHR129C, strain ARP1, stronger effect = lower value 0.919 | locus YIL066C, strain RNR3, stronger effect = lower value 0.781 | locus YIL125W, strain kgd1, stronger effect = lower value 0.93 | locus YIR030C, strain dcg1, stronger effect = lower value 0.92 | locus YJL095W, strain BCK1 (second series), stronger effect = lower value 0.905 | locus YJL129C, strain trk1, stronger effect = lower value 0.867 | locus YKR001C, strain vps1, stronger effect = lower value 0.806 | locus YLR113W, strain HOG1, stronger effect = lower value 0.838 | locus YLR262C, strain YPT6 (second series), stronger effect = lower value 0.827 | locus YLR268W, strain sec22, stronger effect = lower value 0.816 | locus YLR320W, strain mms22, stronger effect = lower value 0.83 | locus YLR330W, strain CHS5, stronger effect = lower value 0.811 | locus YLR342W, strain FKS1 (second series), stronger effect = lower value 0.78 | locus YLR371W, strain rom2, stronger effect = lower value 0.831 | locus YLR418C, strain cdc73, stronger effect = lower value 0.628 | locus YML032C, strain rad52, stronger effect = lower value 0.858 | locus YMR058W, strain fet3, stronger effect = lower value 0.845 | locus YMR205C, strain PFK2, stronger effect = lower value 0.849 | locus YNL071W, strain lat1, stronger effect = lower value 0.847 | locus YNL233W, strain BNI4, stronger effect = lower value 0.852 | locus YNL307C, strain MCK1, stronger effect = lower value 0.618 | locus YOL147C, strain pex11, stronger effect = lower value 0.818 | locus YOR144C, strain elg1, stronger effect = lower value 0.919 | locus YOR184W, strain ser1, stronger effect = lower value 0.587 | locus YPR163C, strain tif3, stronger effect = lower value 0.776 | strain wtn01, stronger effect = lower value 0.852
inactive: locus YAL021C, strain ccr4, stronger effect = lower value 0.99 | locus YAL026C, strain drs2, stronger effect = lower value 0.996 | locus YAL030W, strain snc1, stronger effect = lower value 0.967 | locus YBL061C, strain skt5, stronger effect = lower value 0.96 | locus YBR009C, strain hhf1, stronger effect = lower value 0.917 | locus YBR021W, strain FUR4, stronger effect = lower value 0.9 | locus YBR023C, strain chs3, stronger effect = lower value 0.941 | locus YBR171W, strain sec66, stronger effect = lower value 0.968 | locus YBR229C, strain ROT2, stronger effect = lower value 0.93 | locus YBR231C, strain swc5, stronger effect = lower value 0.98 | locus YBR279W, strain paf1, stronger effect = lower value 0.991 | locus YCL011C, strain gbp2, stronger effect = lower value 0.962 | locus YCL016C, strain dcc1, stronger effect = lower value 0.953 | locus YCL069W, strain vba3, stronger effect = lower value 0.997 | locus YCR088W, strain abp1, stronger effect = lower value 0.982 | locus YDL005C, strain med2, stronger effect = lower value 1.03 | locus YDL040C, strain nat1, stronger effect = lower value 0.986 | locus YDL101C, strain DUN1, stronger effect = lower value 0.954 | locus YDL185W, strain tfp1, stronger effect = lower value 0.929 | locus YDR001C, strain nth1, stronger effect = lower value 0.979 | locus YDR069C, strain doa4, stronger effect = lower value 0.97 | locus YDR150W, strain NUM1, stronger effect = lower value 0.946 | locus YDR159W, strain sac3, stronger effect = lower value 0.959 | locus YDR297W, strain sur2, stronger effect = lower value 0.967 | locus YDR334W, strain swr1, stronger effect = lower value 0.984 | locus YDR335W, strain msn5, stronger effect = lower value 0.986 | locus YDR388W, stronger effect = lower value 0.943 | locus YEL003W, strain gim4, stronger effect = lower value 0.957 | locus YEL037C, strain rad23, stronger effect = lower value 0.984 | locus YEL061C, strain CIN8 (second series), stronger effect = lower value 0.993 | locus YEL061C, strain CIN8, stronger effect = lower value 0.941 | locus YER015W, strain faa2, stronger effect = lower value 0.977 | locus YER016W, strain bim1, stronger effect = lower value 0.965 | locus YER110C, stronger effect = lower value 0.947 | locus YER111C, strain swi4, stronger effect = lower value 1.01 | locus YER155C, strain BEM2 (second series), stronger effect = lower value 0.903 | locus YER155C, strain BEM2, stronger effect = lower value 0.928 | locus YFR010W, strain ubp6, stronger effect = lower value 1 | locus YGL078C, strain dbp3, stronger effect = lower value 0.971 | locus YGL167C, strain pmr1, stronger effect = lower value 0.952 | locus YGL173C, strain kem1, stronger effect = lower value 0.982 | locus YGL227W, strain vid30, stronger effect = lower value 1 | locus YGL240W, strain doc1, stronger effect = lower value 0.987 | locus YGL248W, strain PDE1, stronger effect = lower value 0.898 | locus YGL253W, strain hxk2, stronger effect = lower value 0.99 | locus YGR078C, strain PAC10, stronger effect = lower value 0.874 | locus YGR135W, strain pre9, stronger effect = lower value 1 | locus YGR252W, strain gcn5, stronger effect = lower value 0.839 | locus YHR027C, strain rpn1, stronger effect = lower value 0.985 | locus YHR030C, strain SLT2, stronger effect = lower value 0.95 | locus YHR079C, strain IRE1 (second series), stronger effect = lower value 0.949 | locus YHR079C, strain IRE1, stronger effect = lower value 0.953 | locus YHR094C, strain hxt1, stronger effect = lower value 0.941 | locus YHR142W, strain chs7, stronger effect = lower value 0.884 | locus YHR200W, strain rpn10, stronger effect = lower value 0.952 | locus YIL073C, strain SPO22, stronger effect = lower value 0.849 | locus YJL092W, strain hpr5, stronger effect = lower value 0.985 | locus YJL115W, strain asf1, stronger effect = lower value 1.02 | locus YJL134W, strain LCB3, stronger effect = lower value 0.946 | locus YJL154C, strain vps35, stronger effect = lower value 1 | locus YJL164C, strain tpk1, stronger effect = lower value 0.941 | locus YJL166W, strain qcr8, stronger effect = lower value 0.967 | locus YJL168C, strain set2, stronger effect = lower value 0.965 | locus YJL187C, strain SWE1 (second series), stronger effect = lower value 0.943 | locus YJR043C, strain POL32, stronger effect = lower value 0.87 | locus YJR066W, strain TOR1, stronger effect = lower value 0.929 | locus YKL009W, strain mrt4, stronger effect = lower value 0.897 | locus YKL068W, stronger effect = lower value 0.945 | locus YKL085W, strain MDH1 (second series), stronger effect = lower value 0.936 | locus YKL085W, strain MDH1, stronger effect = lower value 0.936 | locus YKL160W, strain elf1, stronger effect = lower value 0.945 | locus YKR026C, strain gcn3, stronger effect = lower value 0.986 | locus YKR091W, strain srl3, stronger effect = lower value 0.978 | locus YLL001W, strain dnm1, stronger effect = lower value 0.982 | locus YLL026W, stronger effect = lower value 0.974 | locus YLL041C, strain sdh2, stronger effect = lower value 0.96 | locus YLR027C, strain aat2, stronger effect = lower value 0.972 | locus YLR039C, strain RIC1, stronger effect = lower value 0.797 | locus YLR058C, strain SHM2, stronger effect = lower value 0.912 | locus YLR102C, strain apc9, stronger effect = lower value 0.945 | locus YLR221C, strain rsa3, stronger effect = lower value 0.942 | locus YLR258W, strain gsy2, stronger effect = lower value 0.972 | locus YLR262C, strain YPT6, stronger effect = lower value 0.674 | locus YLR342W, strain FKS1, stronger effect = lower value 0.929 | locus YLR357W, strain rsc2, stronger effect = lower value 1.06 | locus YLR370C, strain arc18, stronger effect = lower value 0.97 | locus YLR384C, strain iki3, stronger effect = lower value 0.991 | locus YML016C, strain PPZ1, stronger effect = lower value 0.944 | locus YML120C, strain ndi1, stronger effect = lower value 0.976 | locus YML124C, strain tub3, stronger effect = lower value 0.945 | locus YMR078C, strain ctf18, stronger effect = lower value 0.919 | locus YMR125W, strain sto1, stronger effect = lower value 0.997 | locus YMR129W, stronger effect = lower value 0.979 | locus YMR223W, strain ubp8, stronger effect = lower value 0.911 | locus YMR231W, strain pep5, stronger effect = lower value 1.01 | locus YMR307W, strain GAS1, stronger effect = lower value 0.668 | locus YNL067W, strain RPL9B, stronger effect = lower value 1 | locus YNL153C, strain GIM3, stronger effect = lower value 0.926 | locus YNL183C, strain NPR1, stronger effect = lower value 0.935 | locus YNL209W, strain ssb2, stronger effect = lower value 0.973 | locus YNL248C, strain rpa49, stronger effect = lower value 1.04 | locus YNL250W, strain rad50, stronger effect = lower value 0.977 | locus YNL271C, strain bni1, stronger effect = lower value 0.953 | locus YNL298W, strain CLA4, stronger effect = lower value 0.923 | locus YNL322C, strain KRE1 (second series), stronger effect = lower value 0.998 | locus YNR049C, strain mso1, stronger effect = lower value 0.996 | locus YNR052C, strain pop2, stronger effect = lower value 0.988 | locus YOL012C, strain htz1 0.465 | locus YOR001W, strain rrp6, stronger effect = lower value 0.989 | locus YOR061W, strain CKA2, stronger effect = lower value 0.92 | locus YOR069W, strain VPS5, stronger effect = lower value 0.964 | locus YOR070C, strain gyp1, stronger effect = lower value 0.982 | locus YOR080W, strain dia2, stronger effect = lower value 0.993 | locus YOR083W, strain WHI5, stronger effect = lower value 0.97 | locus YOR106W, strain vam3, stronger effect = lower value 0.971 | locus YOR136W, strain idh2, stronger effect = lower value 0.963 | locus YOR231W, strain MKK1, stronger effect = lower value 0.941 | locus YOR265W, strain rbl2, stronger effect = lower value 0.973 | locus YOR270C, strain vph1, stronger effect = lower value 0.837 | locus YOR290C, strain snf2, stronger effect = lower value 0.941 | locus YOR316C, strain cot1, stronger effect = lower value 0.944 | locus YPL051W, strain arl3, stronger effect = lower value 0.936 | locus YPL078C, strain atp4, stronger effect = lower value 0.959 | locus YPL106C, strain sse1, stronger effect = lower value 0.954 | locus YPL240C, strain hsp82, stronger effect = lower value 0.965 | locus YPL256C, strain CLN2, stronger effect = lower value 0.933 | locus YPR119W, strain clb2, stronger effect = lower value 0.951 | locus YPR141C, strain kar3, stronger effect = lower value 0.93 | locus YPR167C, strain met16, stronger effect = lower value 0.937
0.78 (active) and 0.962 (inactive): locus YJL095W, strain BCK1, stronger effect = lower value
